Assay outcomes as filed in PubChem.
ELG1 genotox: induces genotoxicity in HEK293T cells with luciferase-tagged ELG1; HEK293T ELG1-luciferase reporter, luminescence, 16 h; Potency, µM (top dose mostly 46 µM), inactives show top-dose activity change, positive = activation, usual class: activators; 1.3% of 330,000 active; note: % of control where 0% means no effect; nearly all actives have a fitted effect of over 60% in size
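Reporter readout depends on ELG1 protein level, which increases with genetic stress. After 16 hr compound exposure at 37 °C, luciferase activity was quantified using ONE-Glo.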
SMN2 splice enh: enhancers of SMN2 splice variant expression | HEK293 SMN2-luciferase splicing reporter, luminescence, 30-36 h | Potency, µM (doses to about 46.1 µM), without a hit: at the top dose activity change, positive = activation, hits mostly activators | 2.8% of 210,000 active | AID 1458; note: % of control where 0% means no effect; nearly all actives have a fitted effect of over 55% in size
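HEK293 cells carry an SMN2 minigene-luciferase reporter in which exon 7 inclusion puts luciferase in frame. Cells were seeded at 2000 cells/well, attached for 10-12 hours, then exposed to compounds for 30-36 hours at 37C before ONE-Glo luminescence.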
Rab9 promoter act: activates the Rab9 promoter; Potency, µM (top dose mostly 9.22 µM), for the others: at the highest dose activation, negative = inhibition, actives largely listed as activators; Huh7 Rab9 promoter-luciferase reporter, luminescence, 24 h; 2.8% of 320,000 active; note: % of control where 0% means no effect; nearly all actives have a fitted effect of over 60% in size
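Promoter activation is measured as luciferase luminescence in Huh7 cells stably transfected with a Rab9 promoter–luciferase construct, following 24 h compound exposure at 37 °C and 10 min reagent incubation at ambient temperature.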
Luc counter: counter-screen: inhibitors of Kinase-Glo firefly luciferase; Kinase-Glo luciferase, ATP luminescence, 8 min; Potency, µM (doses to about 38.3 µM), without a hit: at the highest dose activity change, negative = inhibition, usual class: inhibitors; Q27757; 0.28% of 200,000 active; note: % is set by controls: 0 for no effect and ±100 for the full control effect; nearly all actives have a fitted effect of over 60% in size
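Inhibition of Kinase-Glo luciferase light generation was assessed at 10 uM ATP in pH 7.2 imidazole buffer, with luminescence measured after eight minutes at ambient temperature.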
NPC1 prom act: activators of NPC1 promoter. Huh7 NPC1 promoter luciferase reporter, 24 h. Potency, µM (series often up to 9.22 µM), inactives show at the highest dose activation, most hits filed as activators. 2.4% of 320,000 active; note: % of control where 0% means no effect; nearly all actives have a fitted effect of over 60% in size
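Luciferase expression driven by the NPC1 promoter was measured in stably transfected Huh7 cells after a 24 h compound incubation, using a luciferase reagent and a luminescence read.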
FLuc counter: inhibits or activates purified firefly luciferase, miR-21 counter-screen. AID 588342. Potency, µM (top dose mostly 57.5 µM), for the others: at the highest dose activity change, negative = inhibition, hits mostly inhibitors. purified FLuc, Km substrates, luminescence inhibition. P08659. 6.9% of 360,000 active;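 note: plate controls were vehicle for no effect and reference inhibitor for full effect; nearly all actives have a fitted effect of over 55% in size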
Target sequence (P08659 whole entry, looked up): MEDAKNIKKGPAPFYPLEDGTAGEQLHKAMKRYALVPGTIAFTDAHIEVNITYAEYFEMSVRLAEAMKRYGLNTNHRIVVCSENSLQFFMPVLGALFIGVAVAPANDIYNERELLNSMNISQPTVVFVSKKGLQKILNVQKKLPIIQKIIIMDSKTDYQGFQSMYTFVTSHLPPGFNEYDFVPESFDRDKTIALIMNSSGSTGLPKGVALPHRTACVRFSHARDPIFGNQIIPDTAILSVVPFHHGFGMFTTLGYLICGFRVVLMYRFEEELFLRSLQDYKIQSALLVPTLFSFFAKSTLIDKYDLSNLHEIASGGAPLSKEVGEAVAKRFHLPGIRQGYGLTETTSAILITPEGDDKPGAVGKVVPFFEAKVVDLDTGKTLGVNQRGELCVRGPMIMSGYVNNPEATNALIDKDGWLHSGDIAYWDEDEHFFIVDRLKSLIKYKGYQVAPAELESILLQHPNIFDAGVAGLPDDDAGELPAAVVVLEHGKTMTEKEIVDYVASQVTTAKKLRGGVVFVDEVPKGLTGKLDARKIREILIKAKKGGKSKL
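Purified P. pyralis luciferase, 10 nM final, with Km-level 10 uM D-luciferin and 10 uM ATP in 50 mM Tris acetate pH 7.5, 10 mM Mg acetate, 0.01% Tween-20, 0.05% BSA; 6-point qHTS titration about 60 µM downward; luminescence read.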
Active calls of the source: *; [ ] = another dose, or the depositor's remark. Rows were chosen to be rich in hits. Some 7.3% of all compounds tested hit in one or more screens of this group. Calls come from the whole dose curve; as a rule, active = well fitted curve in the direction sought with a large enough effect; inconclusive = small, poorly fitted or top-dose-only effect, or another doubt; inactive = no such curve, though single readings can be large; an effect the other way counts as inactive or inconclusive. Potency is the fitted concentration of half-maximal effect.

CCc1ccccc1N(CC)C(=O)c1c(C)oc2ncnc(N3CCOCC3)c12 was read as FLuc counter 25%.
For COc1ccccc1CNC(=O)COc1ccccc1C(=O)c1cnn(-c2ccccc2)c1 the results were ELG1 genotox 7%, Rab9 promoter act 17%, NPC1 prom act 16% and FLuc counter 9.5µM*.
Cn1ncc2c(N3CCN(c4ccccc4Cl)CC3)ncnc21 was read as FLuc counter -9%.
CC(C)COc1cccc(C(=O)Nc2ccc(-c3nc4ncccc4o3)cc2)c1 was read as SMN2 splice enh 0% and FLuc counter -1%.
`COc1ccc(NC(=O)Cn2nnc(-c3nc(-c4ccncc4)no3)c2N)cc1OC` gave FLuc counter 0%.
Screening O=C(NC(=S)NC1CCS(=O)(=O)C1)c1ccccc1 (configuration not stated) returned ELG1 genotox 8%, Rab9 promoter act 2%, NPC1 prom act -6% and FLuc counter 4%.
For CC(=O)Nc1ccc(N=Cc2c(O)ccc3ccccc23)cc1 the results were ELG1 genotox 0%, Rab9 promoter act 14%, NPC1 prom act 1% and FLuc counter inconclusive.
Cc1cccc(Oc2ccc(NC(=O)CCC(=O)OCC(=O)c3ccc(Br)cc3)cc2)c1C was read as SMN2 splice enh -4% and FLuc counter -10%.
For O=C(O)c1cccc(-c2ccc(/C=c3/sc4nc5ccccc5n4c3=O)o2)c1 the results were ELG1 genotox 6%, Rab9 promoter act 28%, NPC1 prom act 25% and FLuc counter 9.5µM*.
Screening CN(C)/C=N/c1nc(-c2ccc3c(c2)OCO3)cs1 returned ELG1 genotox inconclusive, SMN2 splice enh 14µM*, Rab9 promoter act 3.5µM*, Luc counter inconclusive, NPC1 prom act 4µM* and FLuc counter 17µM*.
`COC(=O)C1=C(C)[C@H](O)[C@@H](C)[C@](C)(c2cc(OC)c(C)c(OC)c2COc2ccccc2)O1` gave SMN2 splice enh -8% and Luc counter 0%.
COc1ccc(-c2cc(C(=O)NC3CC3)c3ccccc3n2)cc1 was read as ELG1 genotox -1%, Rab9 promoter act -1%, NPC1 prom act -4% and FLuc counter 21µM*.
For C/C(=N\Nc1nc(N2CCOCC2)nc(N2CCOCC2)n1)c1cccs1 the results were ELG1 genotox -2%, SMN2 splice enh -3%, Rab9 promoter act -8%, Luc counter -3%, NPC1 prom act 0% and FLuc counter 2%.
For Cc1noc(C)c1S(=O)(=O)N1CCc2nc(COc3ccccc3)c3c(c2C1)CO[C@@H](C)C3 the results were SMN2 splice enh -10%[9.22 µM] and Luc counter -2%[7.66 µM].
Screening Cc1ccc(N=Cc2c(O)[nH]c3ccccc23)c([N+](=O)[O-])c1 returned ELG1 genotox inconclusive, SMN2 splice enh 22%, Rab9 promoter act 0.56µM*, Luc counter -9%, NPC1 prom act inconclusive and FLuc counter inconclusive.
`Cc1ccc(C)n1-c1ccc(C(=O)Nc2ccccc2)cc1` gave ELG1 genotox inconclusive, SMN2 splice enh 13µM*, Rab9 promoter act inconclusive, Luc counter -8%, NPC1 prom act 28% and FLuc counter 9.5µM*.
`COc1ccc(OC)c(N/C=C/C(=O)c2ccc(OC)c(OC)c2)c1` gave ELG1 genotox inconclusive, Rab9 promoter act 4%, NPC1 prom act 2% and FLuc counter 19µM*.
`Cn1ncc2c(NCc3ccc(Cl)cc3)ncnc21` gave FLuc counter -1%.
For Oc1ccc(/C=N/N2CCCCC2)c(O)c1O the results were ELG1 genotox -6%, Rab9 promoter act 0%, NPC1 prom act -3% and FLuc counter inconclusive.
Screening CC1(C)OC(=O)C(=CNc2cccc(C(=O)O)c2)C(=O)O1 returned ELG1 genotox 1%, SMN2 splice enh 0%, Rab9 promoter act inconclusive, Luc counter 1%, NPC1 prom act 24% and FLuc counter 15µM*.
For COc1ccccc1CN1CC(C(=O)NCc2ccc(C)c(F)c2)CCC1=O (configuration not stated) the results were ELG1 genotox 2%, Rab9 promoter act 1%, NPC1 prom act -6% and FLuc counter -2%.
Screening Oc1cc(O)c2c(c1)O[C@@H](c1ccc(O)c(O)c1)[C@H](O[C@@]1(c3cc(O)c(O)c(O)c3)Oc3cc(O)cc(O)c3[C@H](O)[C@@H]1O)C2 returned SMN2 splice enh -7%[9.22 µM] and Luc counter -4%[7.66 µM].
`COc1cc(-c2ncc3ccccn23)cc(OC)c1OC` gave ELG1 genotox 10%, SMN2 splice enh 25%, Rab9 promoter act -3%, Luc counter 0%, NPC1 prom act 1% and FLuc counter -1%.
For Cc1cc(/C=C2\NC(=O)NC2=O)c(C)n1-c1cccnc1 the results were ELG1 genotox 17%, Rab9 promoter act 1%, NPC1 prom act 22% and FLuc counter 15µM*.
Screening O=C(NCc1ccccc1Cl)c1ccc(CSCc2ccccc2Cl)o1 returned FLuc counter -16%.
Screening O=S1(=O)CCN(Cc2ccccn2)CC1 returned ELG1 genotox 0%, SMN2 splice enh -15%[9.22 µM], Rab9 promoter act -3%, Luc counter -1%[7.66 µM], NPC1 prom act -2% and FLuc counter 4%.
`O=C(c1cc(-c2ccccc2Cl)on1)N1CCCC1` gave ELG1 genotox inconclusive, Rab9 promoter act inconclusive, NPC1 prom act inconclusive and FLuc counter 1.2µM*.
CCOC(=O)CSc1nc2sc3c(c2c(=O)n1Cc1ccccc1)CC(C)CC3 (configuration not stated) was read as SMN2 splice enh -6% and FLuc counter -1%.
CCn1cc(S(=O)(=O)c2cc(C)cc(C)c2)c(=O)c2cc(F)c(N3CCN(c4ccccc4)CC3)cc21 was read as FLuc counter 0%.
`CC1CCN(c2nc3ccc(C(=O)O)cc3s2)CC1` gave ELG1 genotox -23%, SMN2 splice enh -53%, Rab9 promoter act -49%, Luc counter -5%, NPC1 prom act -48% and FLuc counter 0.21µM*.
For O=S(=O)(O)c1cccc(N=Nc2c(O)ccc3ccccc23)c1 the results were ELG1 genotox -1%, Rab9 promoter act 0%, NPC1 prom act 1% and FLuc counter 24µM*.
